Each structure is given as a SMILES string. The source made the active and inactive calls.

Z-score data for 35 compounds are collected here from PubChem BioAssay.

The nature of the assay: S. cerevisiae growth modulation with rapamycin, primary screen, strain BY4716, OD600, 96 h (AID 1091). Further: test concentration not given here. The conditions noted are these: higher = more signal, called active from +8 up or from −8 down.
Turning to `COC(=O)[C@@]1(Cc2ccc(F)cc2)[C@H]2c3cc(C(=O)N(C)C)n(CCc4ccc(O)c(O)c4)c3C[C@H]2CN1C(=O)c1ccccc1`, the z-score was 0.987 (inactive).
Next, `[N-]=[N+]=Nc1ccccc1C[C@]1(C(=O)N2CCOCC2)N=C(c2ccc(OCCCO)cc2)O[C@H]1c1ccccc1N=[N+]=[N-]`: 2.91 (inactive); `COCCOC(=O)N1C(=O)[C@@]2(c3cc(C#CCCO)ccc31)[C@H](c1ccc(OCCO)cc1)N1[C@H](c3ccccc3)[C@H](c3ccccc3)OC(=O)[C@H]1[C@@H]2C(=O)N1CCCCCCC1`: 3.69 (inactive); `COC(=O)C(CC#Cc1ccc2c(c1)[C@]1(C(=O)N2)[C@H](c2ccc(OCCO)cc2)N2[C@H](c3ccccc3)[C@H](c3ccccc3)OC(=O)[C@H]2[C@@H]1C(=O)N1CCCCCCC1)C(=O)OC`: 2.56 (inactive).
Take `O=C1C[C@@](C(=O)O)(c2ccc([N+](=O)[O-])cc2)[C@@H](c2ccc(CO)cc2)N1C1CCCCC1`: the z-score is 1.05 (inactive).
As to `C=CC[C@]1(C(=O)NCC(O)CO)COC(c2ccc(OCCCO)cc2)=N1` (stereo not given in full), the z-score was 0.959 (inactive).
As to `C=C(COC)C(=O)CC[C@H](OC(=O)c1cccnc1)c1ccc(OCCO)cc1`, the z-score is 0.535 (inactive).
With `C=CCNC(=O)[C@H]1[C@@H]2C(=O)O[C@@H](c3ccccc3)[C@@H](c3ccccc3)N2[C@@H](c2ccc(OCCO)cc2)[C@]12C(=O)Nc1ccccc12`, the z-score is 2.84 (inactive).
For the compound `C=CC1c2cc(O)c(OC)cc2CCN1C` (stereo not given), the z-score was 0.0904 (inactive).
Next, `CC1CC/C=C\[C@H]2OC34C=CCN(c5ccc(Cl)cc5)C(=O)[C@H]3N(CCCCCCO)C(=O)[C@]4(C)C2C(=O)O1` (stereo not given in full): 0.187 (inactive); `CCCC=C(CCC)[C@@H](NC(=O)c1ccc(C(F)(F)F)cc1)c1ccc(C(F)(F)F)cc1`: 1.23 (inactive).
Next, `Cc1ccccc1C(O)C1C=CC2C(=O)N(c3ccccc3)C(=O)C2N1Nc1ccccc1` (stereo not given): 0.0369 (inactive).
In the case of `CCOC(=O)C[C@H]1[C@H](OC(=O)c2ccccc2-c2ccccc2)[C@@H](NC(=O)c2ccc3ccccc3c2)c2cc(OCCCO)ccc2N1C(=O)Cc1ccc(OC)cc1` it was -0.248 (inactive).
In the case of `COc1ccc(C(=O)Nc2ccc3c(c2)[C@@]2(O[C@H](CCO)[C@@H]([Si](C)(C)c4ccc(OC)cc4)[C@@H]2C)C(=O)N3Cc2ccccc2)cc1`, the z-score is 2.7 (inactive).
Next, `COCCOC(=O)N1C(=O)[C@@]2(c3cc(C#CCC(C(=O)OC)C(=O)OC)ccc31)[C@H](c1ccc(O)cc1)N1[C@H](c3ccccc3)[C@H](c3ccccc3)OC(=O)[C@H]1[C@@H]2C(=O)Nc1nc2ccccc2s1`: 0.0726 (inactive).
Regarding `C=C(COC)/C(=C/C[C@H](OC(C)=O)c1ccccc1OCCO)c1cc(C(=O)OC)ccc1OC`, the z-score was -0.16 (inactive).
In the case of `O=C1[C@H]2C=C(I)[C@H](C[C@@H]2OCCCCCCO)[C@@]12CO2` it was -0.384 (inactive); in that of `CCCCC(=C=CC[C@H](O)c1ccc(CO)o1)CCO`, -0.0978 (inactive); in that of `COc1ccccc1CN1C(=O)c2ccccc2[C@](Cc2ccccc2I)(C(=O)NCC(C)C)[C@@H]1c1ccc(CO)cc1`, 0.0134 (inactive).
For the compound `C=CCC(OC(C)=O)[C@@H]1[C@@H](N(Cc2ccc(-c3ccccc3)cc2)C(=O)c2cccc3ccccc23)c2cc(OCCCO)ccc2N1C(=O)Cc1ccc(OC)cc1` (stereo not given in full), the z-score is -0.631 (inactive).
In the case of `CC(C)N1C(=O)c2ccccc2[C@](C)(C(=O)NCC(F)(F)F)[C@@H]1c1ccc(CO)cc1`, the z-score is -0.674 (inactive).
On to `O=C1NC(=O)C2C1C=CC(C(O)c1ccc([N+](=O)[O-])cc1)N2Nc1ccccn1` (stereo not given), for which the z-score is 0.346 (inactive).
Turning to `CN1C(=O)C2C=CC(C(O)c3ccc(-c4ccccc4)s3)N(NC(=O)OC(C)(C)C)C2C1=O` (stereo not given), the z-score is 0.0406 (inactive).
Take `CN(C)CCCNC(=O)[C@@]1(C)c2ccccc2C(=O)N(Cc2ccc(OC(F)(F)F)cc2)[C@H]1c1ccc(CO)cc1`: the z-score is -1.42 (inactive).
For `COCCCNC(=O)[C@@]1(CCS(=O)(=O)c2ccccc2)COC(c2ccc(OCCCO)cc2)=N1`, the z-score is -0.403 (inactive).
For `COC(=O)[C@@]1(Cc2ccc(OC)cc2)[C@H]2c3cc(C(=O)N4CCCC4)n(Cc4ccc(C(F)(F)F)nc4)c3C[C@H]2CN1C(=O)c1ccccc1`, the z-score is -0.707 (inactive).
In the case of `COC(=O)C(CC#Cc1ccc2c(c1)[C@]1(C(=O)N2)[C@H](c2ccccc2OCCO)N2[C@H](c3ccccc3)[C@H](c3ccccc3)OC(=O)[C@H]2[C@@H]1C(=O)N1CCc2cc(OC)c(OC)cc2C1)C(=O)OC`, the z-score is 4.27 (inactive).
In the case of `COc1ccc(C(O)C2C=CC3C(=O)N(C)C(=O)C3N2N(c2ccccc2)c2ccccc2)cc1` (stereo not given), the z-score is 1.08 (inactive).
In the case of `COCCOC(=O)N1C(=O)[C@@]2(c3cc(C#CCC(C(=O)OC)C(=O)OC)ccc31)[C@H](C(=O)Nc1nc3ccccc3s1)[C@H]1C(=O)O[C@H](c3ccccc3)[C@H](c3ccccc3)N1[C@@H]2c1ccc(O)cc1` it was 1.16 (inactive); in that of `CC(C)(C)N1CC=CC23O[C@@H]4C=CCCOC(=O)C4[C@H]2C(=O)N(CCCCCCO)[C@@H]3C1=O` (stereo not given in full), 0.352 (inactive); in that of `O=C1C[C@@](C(=O)NCc2ccccc2)(c2ccc([N+](=O)[O-])cc2)[C@@H](c2ccc(CO)cc2)N1C1CCCCC1`, 1.08 (inactive).
As for `Cc1ccc(S[C@]2(C(=O)NCc3ccccc3)CC(=O)N(Cc3ccccc3C(F)(F)F)[C@@H]2c2ccc(CO)cc2)cc1`, the z-score was -0.417 (inactive).
Take `COCCOC(=O)N1C(=O)[C@@]2(c3cc(C#CCCO)ccc31)[C@H](C(N)=O)[C@H]1C(=O)O[C@H](c3ccccc3)[C@H](c3ccccc3)N1[C@@H]2c1ccccc1OCCO`: the z-score is 3.4 (inactive).
For `CC(C)=C1C(=O)C(c2ccccc2)=C2CN3C(=O)N(CCc4ccccc4)C(=O)[C@]3(C)[C@H]21`, the z-score is 1.48 (inactive).
With `CC(C)(C)OC(=O)CC[C@@]1(C(=O)NCCN2CCOCC2)N=C(c2ccc(OCCCO)cc2)O[C@@H]1c1ccccc1CN=[N+]=[N-]`, the z-score is -1.3 (inactive).
